Assay outcomes from PubChem.
Shown are actives, neighbours in structure and some others; about 4.8% of the full set was active somewhere.
HepG2 viability: HepG2 cytotoxicity, counter-screen for TGF-b inhibitors; HepG2 CAGA-GFP viability, ATP luminescence, 18 h; Potency, µM (top dose mostly 46.1 µM), for the others: top-dose activity change, negative = cytotoxicity, most hits filed as cytotoxic; 410,000 tested, 0.76% active; AID 588856; also: potency is read from the fitted curve at half-maximal effect
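HepG2 CAGA-GFP cells (1000/well, DMEM with 1% FBS) received compound, then TGF-beta at 500 pg/mL final, and were incubated 18 hours at 37 degrees C. Viability was read by CellTiter-Glo luminescence. Media-only wells were set as complete cell-killing and DMSO as no toxicity.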
S2 tox: viability counter-screen for ATXN expression inhibitors; Potency, µM (highest dose often 56.7 µM), hits mostly cytotoxic; AID 651635; S2 cells (HEK-293 line with an ATXN2-luciferase reporter) viability, CellTiter-Fluor protease fluorescence, 24 h; 400,000 tested, 0.49% active; also: potency is read from the fitted curve at half-maximal effect; nearly all actives have a fitted effect of over 40% in size
TGFb SMAD3 inh: blocks TGF-b signaling; HepG2 CAGA-GFP TGF-b/SMAD3 reporter, GFP fluorescence, 18 h; TGF-beta stimulated, 500 pg/mL final; Potency, µM (titrated, usually from 46.1 µM), without a hit: at the top dose activity, negative = inhibition, actives largely listed as inhibitors; 410,000 tested, 1.2% active; also: potency is read from the fitted curve at half-maximal effect; % is scaled to controls: 0 for no effect and ±100 for the full control effect; nearly all actives have a fitted effect of over 65% in size
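Smad-responsive CAGA-GFP expression was quantified in HEPG2 cells exposed to compounds and 500 pg/mL final TGF-beta for 18 h at 37 degrees C; unstimulated wells defined full inhibition.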
DRD3 agonist: D3 dopamine receptor (human) agonism. AID 652048. P35462. 410,000 tested, 0.58% active. D3R DiscoveRx beta-arrestin cells, luminescence, 90 min. max activation, %; in the data active = max activation above about 30%; also: 0% is about no effect
Target sequence (P35462 whole entry, looked up): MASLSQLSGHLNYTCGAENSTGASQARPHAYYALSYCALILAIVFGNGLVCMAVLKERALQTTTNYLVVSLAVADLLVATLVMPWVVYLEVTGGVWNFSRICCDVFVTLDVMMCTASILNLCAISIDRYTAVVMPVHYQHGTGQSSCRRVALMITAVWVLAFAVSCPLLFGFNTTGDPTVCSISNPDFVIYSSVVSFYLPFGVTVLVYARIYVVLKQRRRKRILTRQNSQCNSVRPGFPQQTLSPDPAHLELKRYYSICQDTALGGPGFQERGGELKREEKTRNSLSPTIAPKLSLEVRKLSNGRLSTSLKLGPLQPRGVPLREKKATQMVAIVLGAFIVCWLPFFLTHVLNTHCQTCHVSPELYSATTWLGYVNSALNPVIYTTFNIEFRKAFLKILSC
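Agonist mode: compounds and dopamine controls were applied to plated cells for 90 min at 37 degrees C after an overnight attachment at 1500 cells/well. Luminescent read-out followed 30 - 60 minutes at room temperature with DiscoveRx detection reagent.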
DRD3 antagonist: blocks the human D3 dopamine receptor | AID 652054 | max response, negative = inhibition, % | D3R cells, DiscoveRx beta-arrestin luminescence, antagonist mode; stronger effect = lower value | 360,000 tested, 2.5% active; in the data active = max response below about -50%; inconclusive = no clear call, values can overlap the other calls; also: % is scaled to controls: 0 for no effect and ±100 for the full control effect
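Cells plated overnight at 1500 cells/well, then exposed to library compounds with dopamine controls for 90 minutes at 37 degrees C. DiscoveRx reagent added for 30–60 minutes at room temperature; luminescence read, quantitative HTS format.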
ATXN2 expr inh: inhibitors of ATXN2 expression; HEK-293 ATXN2-luciferase reporter, luminescence, 24 h; Potency, µM (titrated, usually from 57 µM), inactives show at the top dose activity change, negative = inhibition, hits mostly inhibitors; 360,000 tested, 0.72% active; also: potency is read from the fitted curve at half-maximal effect; % is scaled to controls: 0 for no effect and ±100 for the full control effect; nearly all actives have a fitted effect of over 55% in size
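ATXN2-luciferase reporter cells (luciferase flanked by upstream and downstream ATXN2 gene portions) were treated 24 h at 37 °C with compounds at up to 57 uM. SteadyGlo luminescence gave expression; GF-AFC fluorescence gave viability.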
Starred values were filed as active, the others as inactive; i = inactive; ? = inconclusive; . = no result given. Unless noted, calls follow the shape of the dose curve; as a rule, active = well fitted curve in the direction sought with a large enough effect; inconclusive = small, poorly fitted or top-dose-only effect, or another doubt; inactive = no such curve, though single readings can be large; an effect the other way counts as inactive or inconclusive.

SMILES | HepG2 viability | S2 tox | TGFb SMAD3 inh | DRD3 agonist | DRD3 antagonist | ATXN2 expr inh
CCOCCSc1c(C)cnc2c1c(=O)n(C)c(=O)n2C | 0% | . | 1% | -1 | . | .
c1ccc2c(c1)ccc1ccccc12 | -8% | i | -12% | 0 | -9 | -5%
Cc1nn(-c2ccccc2)c2nc(-c3cccs3)cc(C(=O)NN)c12 | -29% | i | 10µM* | 4 | 15 | ?
C=C(/C=C/c1ccc(N(C)C)cc1)c1nc2ccccc2s1 | -31% | . | -20% | . | . | .
CCCCN1CC[C@H]2C=CC[C@@H](C(=O)NC3CCCCC3)[C@H]2C1=O | 23% | . | 21% | . | . | .
CCOc1cc2ncc(C#N)c(Nc3ccc(F)c(Cl)c3)c2cc1NC(=O)C=CCN(C)C | . | . | . | . | . | 22µM*
CCCc1nc2ccc(Br)cn2c1Cc1ccccc1OC | -49% | 22µM* | 16µM* | 78* | -19 | ?
CC(C)Oc1cccc(C(=O)NC(=S)Nc2ccc(Cl)c(C(=O)O)c2)c1 | 0% | i | 17% | -1 | -88* | 13%
Cc1oc(-c2ccc(F)cc2F)nc1CN1CCN(C(=O)c2ccco2)CC1 | -17% | i | -9% | -1 | -23 | .
CN(C)c1ccc(-c2c(C3C4C=CCCC4(C)C(=O)N3Cc3ccccc3)ccc3ccccc23)cc1 (stereo unspecified) | -13% | . | ? | . | . | .
CCC(C(=O)Nc1ccc(C(C)=O)cc1)n1c(C)c2cnn(-c3ccccc3)c(=O)c2c1C (stereo unspecified) | -22% | i | -24% | -21 | . | -1%
O=C1C(=O)c2c(C(=O)c3ccccc3)coc2-c2ccccc21 | 13µM* | . | 8.9µM* | 2 | -25 | ?
Cc1ccc(-c2ccccc2C#N)cc1 | . | i | . | . | . | 4%
CC(=O)c1cc(CN2CCN(CCC(C)C)C(CCO)C2)cs1 (stereo unspecified) | 1% | i | 4% | -12 | 2 | -3%
COc1ccc(-n2nc(CCC(=O)N(C)O)cc2-c2ccc(Cl)cc2)cc1 | . | i | . | . | . | ?
CCCNCC1C(Oc2ccc(Cl)cc2Cl)C(=O)N1c1cccc(C)c1C (stereo unspecified) | -104% | ? | ? | 0 | ? | .
O=C(Nc1ccc(-c2nc3c(ccc4ccccc43)o2)cc1)c1ccco1 | -33% | i | -1% | 46* | 59 | 4%
CCC(=O)O[C@@H]1CC(=O)O[C@H](C)C/C=C/C=C/[C@H](O)[C@H](C)C[C@H](CC=O)[C@H](O[C@@H]2O[C@H](C)[C@@H](O[C@H]3C[C@@](C)(O)[C@@H](OC(=O)CC)[C@H](C)O3)[C@H](N(C)C)[C@H]2O)[C@H]1OC | . | i | . | 7 | . | .
Oc1cccc(/C=C/c2ccc3cccc(O)c3n2)c1 | -32% | i | ? | 1 | ? | 122%
Cc1cccc(OCC(=O)Nc2cc(C)c(O)c(-c3nc4ccccc4o3)c2)c1 | 6% | . | 35% | . | . | .
O=C(Nc1ccccc1)c1nc[nH]c1C(=O)NCCN(CCNC(=O)c1[nH]cnc1C(=O)Nc1ccccc1)CCNC(=O)c1[nH]cnc1C(=O)Nc1ccccc1 | -19% | i | 20µM* | -19 | 2 | -2%
O=C(NN1C(=O)c2cc(Br)ccc2NC1c1cc(Br)cc(Br)c1O)c1ccncc1 (stereo unspecified) | -22% | i | ? | -16 | -66* | 10%
COc1cc(OC)c(NC(=O)NCCn2nnc3cc(S(=O)(=O)N(C)C)ccc32)cc1Cl | -5% | i | 2% | 7 | . | 0%
S=c1[nH]nc(-c2cc(-c3ccccc3)n[nH]2)n1/N=C/c1ccc(Cl)cc1 | -49% | i | ? | -17 | -55* | 0%
COCCn1c(CCC(=O)Nc2ccc(OC)c(OC)c2)nc2cccnc21 | 1% | i | 10% | 1 | . | 3%
SMILES | HepG2 viability | S2 tox | TGFb SMAD3 inh | DRD3 agonist | DRD3 antagonist | ATXN2 expr inh
Cc1cc(C)n2cc(CSc3nnc(N)s3)nc2n1 | 24% | i | 17% | 1 | -53* | 3%
O=C(CSc1ccncc1)NCC1Cc2cccc(-c3cncnc3)c2O1 (stereo unspecified) | . | i | . | . | . | .
COc1ccc2nc3sc(C(=O)N4CCN(C)CC4)cc3cc2c1 | 8.9µM* | i | -4% | -7 | -1 | 8%
COc1ccc(F)cc1S(=O)(=O)NCCc1csc(-c2ccc(Cl)cc2)n1 | -24% | ? | 13µM* | -27 | . | ?
CCOC(=O)c1c(CSc2ccccc2)n(C)c2ccc(O)c(CN3CCN(C)CC3)c12 | -31% | ? | ? | -7 | -16 | .
CC(C)(C)OC(=O)NCCCCCNC(=O)c1[nH]cnc1C(=O)N[C@@H](CCCCNC(=O)OC(C)(C)C)C(=O)OC(C)(C)C | 3% | ? | ? | 0 | 55 | ?
CCC(CN(C)C)Oc1cc(NCc2ccccc2)c2ncn(C(C)C)c2c1 (stereo unspecified) | -58% | i | -14% | -18 | -55* | -31%
O=C1/C(=C/c2cccs2)Cc2ccccc21 | -6% | i | -7% | -1 | -5 | 5%
COc1ccccc1NS(=O)(=O)c1ccc(C(=O)NCC(c2ccc(F)cc2)N2CCOCC2)cc1 (stereo unspecified) | 1% | i | 16% | 0 | 4 | .
O=[N+]([O-])c1ccc(NCCNc2ccc(Cl)nn2)cc1 | -23% | i | 9% | -3 | -74* | 3%
CCN(c1ccccc1)S(=O)(=O)c1cc(C(=O)NCC(c2ccc(OC)cc2)N(C)C)ccc1C (stereo unspecified) | -23% | i | ? | -20 | -90* | -22%
Cc1cc(C(=O)Nc2ccccc2-c2nc(CNC(=O)C3COc4ccccc4O3)c(C)o2)c(C)o1 (stereo unspecified) | . | i | . | . | . | .
CCN1CCC[C@H]1CNC(=O)c1c(O)c(Cl)cc(Cl)c1OC | -9% | i | -7% | -94 | -117* | -10%
CNCC(=O)Nc1ccc(Cl)c(C(F)(F)F)c1 | -37% | i | 4% | -13 | -5 | -30%
CCc1ccc(CNC(=O)c2sc3ncccc3c2-n2c(C)ccc2C)cc1 | -43% | ? | 11µM* | -4 | . | -34%
CCN(CC)C(C(=O)Nc1ccc(C(C)C)cc1)c1ccc2c(c1)OCO2 (stereo unspecified) | -30% | ? | ? | 1 | -54* | -2%
O=c1c2oc3ccccc3c2n(Cc2ccc(Cl)cc2)c(=O)n1Cc1ccco1 | -45% | i | -3% | -7 | . | -16%
CCC(=O)c1ccc(OCC(O)CN2CCN(C(c3ccccc3)c3ccccc3)CC2)cc1 (stereo unspecified) | -52% | i | -7% | -62 | -88* | -27%
O=C(C1=C(c2ccccc2)C(=O)c2ccccc2C1=O)c1ccccc1 | 10µM* | . | 5.6µM* | -27 | -95* | ?
